Measured values taken from PubChem BioAssay (NCI).
About 83,000 compounds went through this panel and 20% of them were active in at least one assay; those are over-represented in the sample as a whole.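 Activity criterion: percent growth below 10, measured after cells in 96-well plates were exposed to a single compound concentration for 48 hours.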 The source made the active and inactive calls.

system: SK-OV-3 ovarian; experiment: NCI-60 one-dose screen, 48 h (100 = growth as untreated, 0 = no growth, -100 = all killed); conditions: 10 µM unless noted
Procedure: Growth inhibition of the SK-OV-3 human tumor cell line is measured as a screen for anti-cancer activity. Cells are grown in 96 well plates and exposed to the test compound for 48 hours. Compounds are tested at a single concentration, which is 10^-5 M for most compounds. The reported endpoint is percent growth (GI% or GIPRCNT), where numbers from 0 - 100% represent growth inhibition, and numbers from -100% - 0 represent cell death. For example, a value of 40 represents 60% growth inhibition. A value of 0 means no net growth occurred over the course of the experiment. A value of -40 indicates 40% of cells at the beginning of the experiment died by the end of the experiment. A value of -100 means all cells are dead at the end of the experiment.
NCI-60 Human Tumor Cell Lines Screen was performed using the standard one-dose NCI protocol, which is described in more detail at https://dtp.cancer.gov/discovery_development/nci-60/default.htm.
Compounds with GIPRCNT values below 10 were considered active. Activity score was based on GIPRCNT using the following formula: […]
Score is 0 for GIPRCNT values of 100 or above, 50 for GIPRCNT values of 0, and 100 for GIPRCNT values of -100.

Q: Which growth does the source give for `COc1cc2c(c(OC)c1OC)C(=O)CC(c1cccc(NC(=O)c3cc(NC(=O)[C@H](C)N)ccc3Cl)c1)O2` (stereo not given in full) here?
A: The growth was 102% (inactive).

Q: How did the growth turn out when `COc1ccc([C@H](C)Nc2nc(Cl)nc3ccccc23)cc1` was run?
A: Its growth is 70.5% (inactive).

Q: With `COc1ccc(NC(=O)Nc2ccc(OCc3ccc(F)cc3)cc2)cc1` as the molecule, how does the growth read?
A: The growth was 76.2% (inactive).

Q: `COc1cc(NC(=O)c2cccc(C3CCc4c(cc(OC)c(OC)c4OC)O3)c2)cc(OC)c1OC` (stereo not given) was tested. Which growth did it give?
A: The growth was 32.4% (inactive).

Q: How did the growth turn out when `CC1(C)CC[C@]2(C(=O)O)CC[C@]3(C)C(=CCC4[C@@]5(C)C[C@@H](O)[C@@H]6OC(c7ccco7)OC[C@@]6(C)C5CC[C@]43C)C2C1` (stereo not given in full) was run?
A: Its growth is 75.6% (inactive).

Q: For `CC(C)c1sc(NC(=O)c2cc(NC(=O)c3cc(NC(=O)c4nccn4C)cn3C)cn2C)nc1C(=O)NCCCN(C)C`, which growth is on record?
A: Its growth is 60% (inactive).

Q: For `Nc1nc(C(F)(F)F)cs1`, which growth is on record?
A: Its growth is 101% (inactive).

Q: Which growth does the source give for `COc1ccc2c(c1)c(-c1cc(N)n3nc(-c4cn(C)c5ccccc45)cc3n1)cn2C` here?
A: The growth was -79.5% (active).

Q: Which growth does the source give for `CNS(=O)(=O)c1ccc(Nc2ccc(C(F)(F)F)cc2)c(-c2cn(C)cn2)c1` here?
A: The growth was 86.8% (inactive).

Q: Which growth does the source give for `COc1cc2oc(-c3cccc(C(=O)Nc4cccc([N+](=O)[O-])c4)c3)cc(=O)c2c(OC)c1OC` here?
A: The growth was -9.46% (active).

Q: `Cc1c(C(=O)NNC(=O)Nc2ccc(Cl)cc2)nnn1-c1ccc(Br)cc1` was tested. Which growth did it give?
A: Its growth is 79.6% (inactive).

Q: `COc1c(F)ccc(C(=O)Nc2ccc3nc(NC(=O)C4CCCN(S(=O)(=O)c5cccc(Cl)c5)C4)sc3c2)c1F` (stereo not given) was tested. Which growth did it give?
A: The growth was 105% (inactive).

Q: With `Cc1ccc([C@H]2C(C(=O)c3ccc(Cl)cc3)C3(N[C@@H]2c2ccccc2)C(=O)Nc2ccc(Cl)cc23)cc1` (stereo not given in full) as the molecule, how does the growth read?
A: The growth was 67.4% (inactive).

Q: For `COc1ccc(C(=O)/C=C/c2cc3c(cc2Br)OCO3)cc1S(N)(=O)=O`, which growth is on record?
A: Its growth is 69% (inactive).

Q: How did the growth turn out when `COc1c(F)ccc(C(=O)Nc2ccc3nc(NC(=O)C4CCCN(S(=O)(=O)C5CC5)C4)sc3c2)c1F` (stereo not given) was run?
A: Its growth is 43.7% (inactive).

Q: `Cc1ccc(NC(=O)CN2CCN(c3ncnc4c3cnn4-c3ccccc3)CC2)cc1` was tested. Which growth did it give?
A: The growth was 112% (inactive).

Q: `COc1ccc2[nH]cc(-c3nnc(N)nc3-c3cn(C)c4ncc(Br)cc34)c2c1` was tested. Which growth did it give?
A: Its growth is 95.2% (inactive).

Q: With `N#Cc1cnn(C(=O)c2ccccc2Br)c1NC(=O)c1ccc(Br)cc1Cl` as the molecule, how does the growth read?
A: The growth was 86.7% (inactive).

Q: Which growth does the source give for `CC1(C)CC[C@]2(C(=O)Nc3ccccc3)CC[C@]3(C)C(=CCC4[C@@]5(C)C[C@@H](O)[C@H](O)[C@@](C)(CO)C5CC[C@]43C)C2C1` (stereo not given in full) here?
A: The growth was 65.5% (inactive).

Q: `CCOC(=O)COc1c(OC)c(OC)cc2oc(-c3cccc(C(=O)Nc4ccc(Cl)cc4)c3)cc(=O)c12` was tested. Which growth did it give?
A: Its growth is 75.4% (inactive).

Q: With `Cc1ccc(C2=NN(c3nc(-c4cc5ccccc5oc4=O)cs3)C(c3ccc(C)cc3)C2)cc1` (stereo not given) as the molecule, how does the growth read?
A: Its growth is 80.3% (inactive).

Q: `CCOC(=O)C1=C(N)N(c2ccccc2)C2=C(C(=O)CC(C)(C)C2)C1c1ccccc1Cl` (stereo not given) was tested. Which growth did it give?
A: Its growth is 90.1% (inactive).

Q: With `N/C(=N\c1nc2ccccc2s1)NC(=O)Nc1c(Cl)cccc1Cl` as the molecule, how does the growth read?
A: The growth was 65.2% (inactive).

Q: For `C/C(=N\Nc1ccc(S(N)(=O)=O)cc1)c1ccc(N=Nc2c(Nc3ccccc3)[nH][nH]c2=O)cc1`, which growth is on record?
A: Its growth is -15.5% (active).

Q: `COc1ccccc1/C=C/C(=O)c1ccc(OC)c(S(N)(=O)=O)c1` was tested. Which growth did it give?
A: Its growth is 47.5% (inactive).

Q: For `CC1(C)CC[C@]2(C(=O)Nc3ccc(Br)cc3)CC[C@]3(C)C(=CCC4[C@@]5(C)C[C@@H](O)[C@H](O)[C@@](C)(CO)C5CC[C@]43C)C2C1` (stereo not given in full), which growth is on record?
A: Its growth is 4.34% (active).

Q: How did the growth turn out when `O=C1/C(=C/C2=Cc3ccccc3OC2)SC(=S)N1c1ccccc1F` was run?
A: The growth was 95.3% (inactive).

Q: For `CCCSc1nc(Nc2ccc(S(N)(=O)=O)cc2)c(C#N)c(-c2ccc(Cl)cc2)n1`, which growth is on record?
A: The growth was -32.6% (active).

Q: With `COc1cc(OC)cc(C(=O)Nc2cccc(-c3cn(-c4ccc(S(N)(=O)=O)cc4)nn3)c2)c1` as the molecule, how does the growth read?
A: Its growth is 47.5% (inactive).

Q: How did the growth turn out when `N#Cc1c(-c2ccc(Br)cc2)nc2n[nH]c(-c3ccc(Br)cc3)c2c1-c1ccc(C(F)(F)F)cc1` was run?
A: Its growth is 21.8% (inactive).

Q: With `O=C(CCN1C(=O)/C(=C/c2ccc(F)cc2)SC1=S)N1CCOCC1` as the molecule, how does the growth read?
A: Its growth is 91.5% (inactive).

Q: Which growth does the source give for `COc1ccc(/C=C/c2nc3ccccc3nc2Nc2cccc(C)c2)cc1` here?
A: Its growth is 95.9% (inactive).

Q: For `Clc1cccc(-c2ccc(OCCCN3CCN(c4ccncc4)CC3)cc2)c1`, which growth is on record?
A: The growth was 30.1% (inactive).

Q: Which growth does the source give for `O=C(COc1ccc(NC(=O)Nc2ccc(Cl)cc2)cc1)N/N=C/c1ccccc1` here?
A: Its growth is -60.2% (active).

Q: `CCCCn1c(O)c(N=Nc2nc(-c3cc4ccccc4oc3=O)cs2)c2cc(Br)ccc21` was tested. Which growth did it give?
A: Its growth is 124% (inactive).

Q: Which growth does the source give for `CC12CC[C@@H]3[C@]4(C)COC(c5cn[nH]c5-c5cccc(Br)c5)O[C@@H]4CC[C@@]3(C)[C@@H]1CC(C1=CCOC1=O)O2` (stereo not given in full) here?
A: Its growth is 53.8% (inactive).

Q: For `CCCCSc1nc(Nc2ccc(S(N)(=O)=O)cc2)c(C#N)c(-c2ccc(Cl)cc2)n1`, which growth is on record?
A: The growth was 30.4% (inactive).

Q: Which growth does the source give for `COc1ccc(C(SCCNCc2cc(N(C)C)ccn2)(c2ccccc2)c2ccccc2)cc1` here?
A: Its growth is -5.07% (active).

Q: How did the growth turn out when `C=C1CC[C@@H]2[C@]3(C)COC(c4ccco4)O[C@@H]3CC[C@@]2(C)[C@@H]1C/C=C1/C(=O)OCC1OC(C)=O` (stereo not given in full) was run?
A: The growth was 105% (inactive).

Q: With `CCOC(=O)/C=C/c1cccc2c1C(=O)NC(C)(c1cc3cc(Cl)ccc3oc1=O)N2` (stereo not given) as the molecule, how does the growth read?
A: The growth was -0.634% (active).
